Bioassay records (PubChem BioAssay)
PLK1 PBD block – qHTS for Inhibitors of PLK1-PDB (polo-like kinase 1 - polo-box domain): Primary Screen; Potency, µM, for the others: max response, negative = inhibition, actives largely listed as inhibitors; Serine/threonine-protein kinase PLK1 (Homo sapiens), P53350; hit rate 2.8% among 360,000; AID 720504, 2013; Plk1 PBD binding of FITC phosphopeptide, fluorescence polarization; further: potency means the concentration at half of the fitted maximal effect; series mostly up to about 57 µM; on the % scale 0 is the no-effect control and ±100 the full control effect; nearly all actives have a fitted effect of over 65% in size
G9a inh – qHTS Assay for Inhibitors of Histone Lysine Methyltransferase G9a. hit rate 8.8% among 350,000. Histone-lysine N-methyltransferase EHMT2 (Homo sapiens), Q96KQ7. Potency, µM (titrated, usually from 102 µM), for inactives: at the top dose activity, negative = inhibition, hits mostly inhibitors. G9a H3K9 monomethylation, AlphaScreen, 2 h; further: potency means the concentration at half of the fitted maximal effect; on the % scale 0 is the no-effect control and ±100 the full control effect; nearly all actives have a fitted effect of over 75% in size
Target sequence (Q96KQ7 913-1193 limits assumed): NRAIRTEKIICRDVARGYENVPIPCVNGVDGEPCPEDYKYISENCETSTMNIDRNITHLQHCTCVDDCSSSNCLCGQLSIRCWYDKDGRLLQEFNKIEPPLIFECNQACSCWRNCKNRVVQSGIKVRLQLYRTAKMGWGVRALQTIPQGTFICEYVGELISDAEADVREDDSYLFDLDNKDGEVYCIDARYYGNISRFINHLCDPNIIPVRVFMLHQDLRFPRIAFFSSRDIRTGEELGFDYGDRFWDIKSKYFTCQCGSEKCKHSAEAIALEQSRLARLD
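AlphaScreen detection with an anti-monomethyl H3K9 antibody quantified product after a 2 h room-temperature reaction containing 500 nM biotinylated H3K9 peptide, 20 µM SAM and 20 nM enzyme, which had been preincubated 15 min with compound.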
PI5P4K alpha inh – qHTS for Inhibitors of phosphatidylinositol 5-phosphate 4-kinase (PI5P4K); Phosphatidylinositol 5-phosphate 4-kinase type-2 alpha (Homo sapiens), P48426; PI5P4Kalpha enzyme, ADP-Glo luminescence, 60 min; active compounds read low; max response, %; hit rate 1.2% among 330,000; AID 652105, 2013; active means max response of -50% or lower; inconclusive means between -30% and -50%; inactive means -30% or higher; further: value at the top dose of about 77 µM; on the % scale 0 is the no-effect control and ±100 the full control effect
Target sequence (P48426 whole entry, looked up): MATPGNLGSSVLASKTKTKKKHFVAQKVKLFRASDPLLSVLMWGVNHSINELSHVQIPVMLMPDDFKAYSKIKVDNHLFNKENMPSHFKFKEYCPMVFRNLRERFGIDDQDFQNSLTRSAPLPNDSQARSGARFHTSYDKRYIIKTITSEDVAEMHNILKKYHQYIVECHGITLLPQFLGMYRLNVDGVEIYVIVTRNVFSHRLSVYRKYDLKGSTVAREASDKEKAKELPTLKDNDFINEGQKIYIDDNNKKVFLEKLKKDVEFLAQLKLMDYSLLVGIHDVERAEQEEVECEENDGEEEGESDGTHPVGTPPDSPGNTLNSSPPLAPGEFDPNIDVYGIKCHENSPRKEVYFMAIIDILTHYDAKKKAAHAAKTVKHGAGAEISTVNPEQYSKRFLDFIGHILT
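Luminescence from ADP-Glo served as readout of PI5P4Kalpha activity in a qHTS format. Reaction: enzyme, substrate, compound, ATP at 5 microM final, 60 min at RT.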
JMJD2A Tudor inh – qHTS Assay for Inhibitors of JMJD2A-Tudor Domain. Lysine-specific demethylase 4A (Homo sapiens), O75164. AlphaScreen JMJD2A-Tudor / H3K4me3 peptide binding. Potency, µM (top dose mostly 114 µM), without a hit: top-dose activity change, negative = inhibition, actives largely listed as inhibitors. hit rate 4.4% among 390,000. AID 504339, 2011; further: potency means the concentration at half of the fitted maximal effect; on the % scale 0 is the no-effect control and ±100 the full control effect; nearly all actives have a fitted effect of over 50% in size
BAZ2B inh – qHTS Assay for Inhibitors of BAZ2B; Bromodomain adjacent to zinc finger domain protein 2B (Homo sapiens), Q9UIF8; AlphaScreen BAZ2B-H3K14Ac peptide displacement; Potency, µM (series often up to 114 µM), inactives show at the highest dose activity change, negative = inhibition, hits mostly inhibitors; hit rate 4.4% among 360,000; AID 504333, 2011; further: potency means the concentration at half of the fitted maximal effect; on the % scale 0 is the no-effect control and ±100 the full control effect; nearly all actives have a fitted effect of over 60% in size
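AlphaScreen displacement of biotin-H3(5-23)K14Ac peptide (50 nM final) from BAZ2B (50 nM final) in PBS pH 7.4, 0.01% Tween-20; complex preformed 30 min RT, then compounds (top 110 uM) 30 min RT, beads 20 min dark.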
HP1b binding inh – HTS for Inhibitors of HP1-beta Chromodomain Interactions with Methylated Histone Tails; Potency, µM (series often up to 114 µM), inactives show at the highest dose activity change, negative = inhibition, usual class: inhibitors; hit rate 0.56% among 390,000; Chromobox protein homolog 1 (Homo sapiens), P83916; AlphaScreen HP1-beta / biotin-H3K9me3 peptide binding; further: potency means the concentration at half of the fitted maximal effect; nearly all actives have a fitted effect of over 70% in size
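HP1-beta protein (50 nM final) preincubated 30 min at room temperature with biotinylated H3(1-18)K9me3 peptide (50 nM) in PBS pH 7.4, 0.01% Tween-20, then compound added for 30 min. AlphaScreen streptavidin donor/nickel chelate acceptor beads (10 ug/mL final), 30 min dark, luminescence read.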
* = called active by the depositor; ? = inconclusive; . = no result given; [ ] = dose if it differs, or a comment. Compounds with a hit are over-represented: about 12% of the library has one in this group of screens. Unless noted, the call rests on the fitted dose curve; in most records, active means well fitted curve in the direction sought with a large enough effect; inconclusive means small, poorly fitted or top-dose-only effect, or another doubt; inactive means no such curve, though single readings can be large; an effect the other way counts as inactive or inconclusive.

SMILES	PLK1 PBD block	G9a inh	PI5P4K alpha inh	JMJD2A Tudor inh	BAZ2B inh	HP1b binding inh
Oc1ccc(-c2n[nH]c(=S)n2-c2ccc3c(c2)OCCO3)c(O)c1	-27.4%	1.78µM*	?	10µM*	-29.4%	6.9%
CC(C)n1nnnc1C(c1ccc(F)cc1)N1CCN(C2CCCC2)CC1 (configuration not stated)	?	79.4µM*	2.8	-21.2%[11.4 µM]	?	51.4%
C/C(=N\NC(=O)c1c(Cl)cnn1C)c1cccnc1	-6.3%	.	0.3	-11.2%	-5.3%	37.9%
Cc1cc(C)c(NC(=O)C2CCCN2CCC(C)C)c(C)c1 (configuration not stated)	-7.5%	?	0.0	0.0%	-2.7%	24.7%
Cc1cccc(C(=O)NNS(=O)(=O)c2ccccc2[N+](=O)[O-])c1	?	?	1.6	?	-6.9%	7.9%
CCCOc1ccccc1/C=C(\C#N)C(=O)Nc1cccc(C)n1	-10.3%	20µM*	3.9	-7.5%	5.1%	28.0%
Cc1ccc(CNc2ccc(N3CCOCC3)cc2)cc1	-9.2%	28.2µM*	-7.6	44.7µM*	31.6µM*	?
CN(Cc1cnn(C)c1)C(=O)CC1C(=O)NCCN1Cc1cccc(Oc2ccccc2)c1 (configuration not stated)	-20.0%	25.1µM*	4.5	-22.4%	-20.5%	8.1%
CC(Sc1nc(N2CCOCC2)c2c(c1C#N)CC(C)(C)OC2)C(=O)O (configuration not stated)	-11.9%	50.1µM*	-6.2	-5.6%	-11.6%	17.7%
COc1cc(C23CCCN(CCC(C(C)(C)C)C2)C32OCCO2)cc(OC)c1OC (configuration not stated)	1.7%	.	9.0	.	.	.
Cc1ccc(OCCCCn2c(-c3ccc(Cl)cc3)nc3ccccc3c2=O)cc1	.	-18.0%[59 µM]	.	31.5%	23.3%	64.3%
O=C(c1cnccn1)N1CCc2c([nH]c3ccccc23)C1c1cccc(Cl)c1 (configuration not stated)	-4.2%	?	-0.4	?	?	3.7%
COc1ccc(-c2c(C)nn3c(-c4ccccc4)cc(-c4ccccc4)nc23)cc1OC	.	?	.	-26.9%	?	?
CCOc1cc(/C=C2/NC(=O)N(CC(=O)Nc3cccc(C)c3)C2=O)ccc1OCC(N)=O	?	-17.1%	?	56.2µM*	-17.4%	-25.7%
Cc1ccc(O)c(Nc2c3ccccc3nc3ccccc23)c1	4.7%	?	-13.1	?	35.5µM*	?
Cc1ccc(C(=O)Oc2c(S(=O)(=O)c3ccccc3)c(C)nn2-c2ccccc2)cc1	.	?	.	14.1µM*	?	6.5%
O=C(c1ccccc1)N1CCN(C2C3CC4CC(C3)CC2C4)CC1 (configuration not stated)	-2.2%	2.9%	.	-7.3%	12.5%	21.8%
Cc1ccc(-c2csc3nc4c5ccccc5c(NCCCN(C)C)nn4c(=O)c23)cc1	-4.6%	35.5µM*	-1.0	4.8%	13.4%	-20.0%
CCc1nnc(NS(=O)(=O)c2ccc(N/C=C/C(=O)c3ccc(C)cc3)cc2)s1	?	39.8µM*	-6.1	?	50.1µM*	33.8%
COc1ccc(C2(CNC(=O)c3cc(OC)c(OC)c(OC)c3)CCCC2)cc1OC	2.2%	.	-2.1	-5.5%	.	15.6%
O=S1(=O)c2cccc3cccc(c23)N1CCCN1CCN(c2ccc(F)cc2)CC1	.	-0.3%[12.7 µM]	.	.	.	.
COc1cc(CNc2ccccc2SC)cc(OC)c1OC	-11.6%	11.2µM*	.	?	-33.0%	12.9%
COc1cccc(NS(=O)(=O)c2ccc3c(c2)NC(=O)C(C)S3)c1 (configuration not stated)	-14.6%	-2.1%	0.9	-16.8%	-20.1%	13.0%
COc1cc(/C=C/c2ccc3cccc([N+](=O)[O-])c3n2)ccc1OCC(=O)O	-11.4%	39.8µM*	-19.5	-18.9%	56.2µM*	5.2%
Cc1cc(O)c(C(C)C)cc1N=Cc1ccccc1O	10.3%	5.62µM*	-1.8	?	?	-16.9%[57 µM]
SMILES	PLK1 PBD block	G9a inh	PI5P4K alpha inh	JMJD2A Tudor inh	BAZ2B inh	HP1b binding inh
CCOC(=O)C1CCC(CN(Cc2cccc(Br)c2)S(=O)(=O)c2ccc(Cl)cc2)CC1 (configuration not stated)	.	10.2%[59 µM]	.	-4.6%	12.2%	51.9%
CNC(=O)C1CCC(Cn2c(=O)c3sccc3n(CC(=O)Nc3cc(C)cc(C)c3)c2=O)CC1 (configuration not stated)	.	-3.6%[59 µM]	.	-5.7%	-2.2%	32.5%
O=C(c1ccccc1)N1CCN(CC(O)COc2ccc(Br)cc2)CC1 (configuration not stated)	0.5%	3.6%	-0.1	-3.0%	-27.2%	41.1%
COc1cc(Cl)c(NC(=O)c2cc(S(=O)(=O)N3CCCCC3)c[nH]2)c(OC)c1	.	-35.6%[59 µM]	.	-15.5%	-6.5%	26.4%
O=C(N=C1N=C2C=CC(Br)=CN2Cc2ccccc21)c1ccc([N+](=O)[O-])cc1[N+](=O)[O-]	-23.2%	50.1µM*	-2.6	?	-23.4%	-8.6%[57 µM]
O=C(c1ccncc1)c1ccc(N2CCN(C3CC(=O)N(Cc4cccs4)C3=O)CC2)cc1 (configuration not stated)	-0.4%	0.8%	-5.7	-16.8%	-17.1%	40.9%
O=C(O)c1cc(S(=O)(=O)Nc2ccccc2Cc2ccccc2)ccc1Cl	-2.9%	-15.8%	-2.6	-14.5%	-1.4%	16.9%
CCN1C(=O)/C(=C2/C=Cc3ccccc3N2C)OC1=S	-11.9%	20µM*	4.7	-25.2%[11.4 µM]	-28.6%	5.6%
CC(CCC(=O)O)C1CCC2C3CC[C@H]4CC(O)CC[C@@]4(C)C3C=C[C@]12C (some centres not stated)	.	-22.7%[2.33 µM]	.	.	.	.
CCC(=O)N1CCC1(C)C(=O)NCc1ccccc1SC (configuration not stated)	-19.6%	.	1.8	.	.	.
CCCCN(C=O)c1c(CC)nc2ccc(C(=O)Nc3cc(-c4ccccc4)ccc3OC)cn12	-11.9%	.	-9.5	.	.	.
Oc1ccccc1C=NN1CCCCCC1	3.3%	.	-6.6	44.7µM*	.	?
O=C(CCN1C(=O)/C(=C\c2ccccc2F)SC1=S)Nc1ccc(C(=O)O)c(O)c1	.	79.4µM*	.	.	?	.
O=C1CCCC/C1=C\Nc1ccccc1C(=O)O	-2.8%	50.1µM*	-21.0	?	-28.2%	13.4%
CC(=O)NNC(=O)CCn1c2c(c3ccccc31)CCCC2	-2.8%	.	0.0	-32.7%	?	-9.8%
O=C(NCc1ccc(Cl)cc1)c1ccc2c(c1)NC(=O)C(CS(=O)(=O)Cc1ccc(F)cc1Cl)N2 (configuration not stated)	.	15.8µM*	.	?	10.0%[57.1 µM]	17.9%
COc1ccc(N2CCN(Cc3nc4scc(-c5cccs5)c4c(=O)[nH]3)CC2)cc1	2.7%	-8.7%	-10.1	-9.3%	-20.1%	21.4%
